Screens (PubChem)
hgDAF-12 ag: hgDAF-12 agonism, primary luciferase screen. HEK293 GAL4-hgDAF12 UAS-luciferase reporter, agonist luminescence; normalized to butyrate control. activation, % at 6.8 µM. 370,000 tested, 1.8% active. AID 687014;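 active means activation above a cutoff set at the mean of all screened compounds plus 3 SD, cut at about 10% in these data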;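 further: 0% = DMSO wells and 100% = sodium butyrate wells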
hcDAF12 agonist: H. contortus DAF-12 activation, primary screen; HEK293 hcDAF-12 lit1-tk-luc reporter, luminescence; 0% DMSO, 100% Δ7-dafachronic acid; activation, % at 6.8 µM; 370,000 tested, 1.4% active; AID 652067;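 active means activation above the mean of all tested compounds plus 3 SD, cut at about 5.5% in these data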;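 further: 100% = response to 3 µM Δ7-dafachronic acid high control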
ssDAF-12 act: activators of S. stercoralis DAF-12 nuclear receptor; HEK293 ssDAF-12/GRIP1 lit1-tk-luc reporter, luminescence; % of 3 µM dafachronic acid response; activation, % at 6.8 µM; 370,000 tested, 1% active; AID 652126;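 active means activation above the mean over all tested compounds plus 3 SD, cut at about 0.9% in these data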;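 further: 0% = DMSO-only wells and 100% = 3 µM delta7-dafachronic acid wells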
SMARCA2 activ: increases SMARCA2 function in MMTV reporter cells | activation, % at 9.1 µM | MG213 cells, MMTV-luciferase reporter, dexamethasone, overnight | AID 652017 | 370,000 tested, 1% active; in the data active means activation above about 7.8%;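 further: 0% = vehicle wells and 100% = reference activator wells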
DAX1 inh-1: NR0B1 (DAX1) inhibition; 340,000 tested, 0.99% active; HEK293 Gal4-DAX1 luciferase reporter, luminescence; AID 504766; inhibition, % at 6.75 µM; P51843;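 active means inhibition above the mean over all tested compounds plus 3 SD, cut at about 4.2% in these data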;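 further: 0% = DAX1-transfected cells with DMSO and 100% = empty-vector control cells with DMSO; inhibition shows as a rise in luminescence from relieved DAX1 repression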
Target sequence (P51843 207-470 limits assumed): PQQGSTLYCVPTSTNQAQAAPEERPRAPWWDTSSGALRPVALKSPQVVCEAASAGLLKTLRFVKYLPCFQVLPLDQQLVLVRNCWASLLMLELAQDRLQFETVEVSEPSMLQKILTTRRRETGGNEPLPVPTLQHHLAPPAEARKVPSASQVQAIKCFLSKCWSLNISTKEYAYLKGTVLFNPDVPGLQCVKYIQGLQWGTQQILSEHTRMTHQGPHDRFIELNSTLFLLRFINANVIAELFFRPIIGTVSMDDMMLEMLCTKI
DAX1 inh-2: DAX1 (NR0B1) inhibition, primary screen. HEK293T StAR-luciferase reporter, SF-1/DAX-1 repression relief. inhibition, % at 6.8 µM. 370,000 tested, 1.1% active;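 active means inhibition above the mean over all tested compounds plus 3 SD, cut at about 3.6% in these data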;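 further: 0% = DAX-1 cells with DMSO and 100% = cells lacking DAX-1 with DMSO; higher inhibition means more luminescence from relief of DAX-1 repression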
hgDAF12 conf: hgDAF-12 agonism, confirmation assay. shares compounds with hgDAF-12 ag. HEK293 GAL4-hgDAF12 luciferase reporter, agonist mode; percent of butyrate response. activation, % at 6.8 µM. 3,300 tested, 80% active;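 active means mean activation over triplicate wells above the hit cutoff derived from the earlier primary screen, cut at about 11% in these data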;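 further: 0% = DMSO low control and 100% = 2 mM sodium butyrate high control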
LXRb DAF12 ctr: LXR-beta agonism as DAF-12 counter-screen | HEK293 Gal4-LXR luciferase reporter, 24 h | 3,300 tested, under 10 active | activation, % at 6.8 µM | shares compounds with hgDAF-12 ag;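 active means mean activation of the triplicate above a set limit carried over from the primary screen, none filed active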
Target sequence (P55055 whole entry, looked up, the tested form may be a part): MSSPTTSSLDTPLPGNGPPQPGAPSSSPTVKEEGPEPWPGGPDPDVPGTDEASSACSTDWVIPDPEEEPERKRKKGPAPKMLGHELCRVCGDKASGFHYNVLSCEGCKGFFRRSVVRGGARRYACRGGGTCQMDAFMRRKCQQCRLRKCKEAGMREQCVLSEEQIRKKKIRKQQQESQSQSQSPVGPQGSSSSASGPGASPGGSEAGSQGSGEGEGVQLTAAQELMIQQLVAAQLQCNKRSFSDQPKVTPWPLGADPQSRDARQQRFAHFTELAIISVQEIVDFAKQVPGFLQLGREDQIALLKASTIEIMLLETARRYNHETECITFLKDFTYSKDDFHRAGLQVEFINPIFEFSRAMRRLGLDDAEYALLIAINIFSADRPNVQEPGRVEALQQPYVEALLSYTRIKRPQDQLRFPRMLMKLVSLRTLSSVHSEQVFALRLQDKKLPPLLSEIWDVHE
* marks the source's active call; other numbers are inactive results; / = not tested or not shown. Only some compounds are listed: those with a hit (about 4.8% of all), similar ones and a draw of the others.

SMILES | hgDAF-12 ag | hcDAF12 agonist | ssDAF-12 act | SMARCA2 activ | DAX1 inh-1 | DAX1 inh-2 | hgDAF12 conf | LXRb DAF12 ctr
CCCn1c(C)cc(C(=O)CN2C(=O)NC3(CCCCCC3)C2=O)c1C | 16.4* | 4.1 | -1.0 | -3.3 | 1.5 | 2.6 | 7.9 | 0.3
O=C(OCc1cn(Cc2ccc(F)c(F)c2)nn1)N1CCOCC1 | -2.6 | -0.2 | -1.5 | -3.0 | / | 0.3 | / | /
O=C(N/N=C\c1cccc(Cl)c1)c1n[nH]c2c1CCCC2 | 13.8* | 2.0 | -1.4 | 4.7 | 1.4 | 3.4 | 11.3* | 0.7
Clc1ccc(Cc2noc(-c3cccs3)n2)cc1 | 18.6* | 0.9 | -0.6 | 0.8 | 1.2 | 1.0 | 9.2 | 0.3
O=C(CSc1ccccc1)NC1CCCCCCC1 | 3.7 | 1.2 | -0.5 | 1.6 | 0.1 | 1.5 | / | /
O=C(Nc1nc2ncccn2c1-c1ccc(F)cc1)c1ccccc1 | -2.1 | 0.1 | -0.6 | -2.7 | / | 0.0 | / | /
CN(C)c1ccc(/C=N/N=C/c2ccccc2O)cc1 | 15.6* | 3.7 | 1.9* | 5.7 | 3.7 | 2.7 | 6.0 | 1.0
O=C(NCC1CCCO1)c1sc2ccccc2c1Cl (stereo unspecified) | 13.8* | 2.6 | -1.2 | 3.6 | 2.5 | 3.2 | 10.4 | 0.5
Nc1[nH]c2cc(C(F)(F)F)ccc2c1C(=O)NC1CCCCC1 | 2.0 | 5.0 | 0.5 | 0.1 | / | -0.7 | / | /
C/C(=N\NC(=O)c1ccc(Cl)c(Cl)c1)c1ccc(Br)s1 | 3.0 | 2.8 | -1.2 | -0.6 | 1.1 | 0.1 | / | /
CCC(=O)Nc1nc(-c2ccc3c(c2)OCCO3)cs1 | 19.2* | 5.0 | -0.3 | 1.4 | 1.3 | 2.7 | 16.0* | 0.7
O=C(NCCCN1CCOCC1)c1cc(-c2cccs2)on1 | 24.3* | 3.6 | 0.5 | 1.9 | 2.7 | -1.0 | 46.3* | 0.3
CCC(C)NC(=O)Cn1c(COc2ccc(Cl)cc2Cl)nc2ccccc21 (stereo unspecified) | 16.1* | 3.1 | -0.4 | 1.1 | 0.0 | 3.2 | 16.8* | 0.5
O=C(/C=C/c1ccc(-c2ccccc2)cc1)NC1=NCCS1 | 17.6* | 3.6 | -0.4 | / | / | / | 13.5* | 0.4
Fc1ccc(-c2csc(N3CCOCC3)n2)cc1 | 5.2 | 1.5 | -0.3 | 2.6 | 3.6 | 0.3 | / | /
CCc1ccc(-c2cn3c(n2)SCC3)cc1 | 16.4* | 1.8 | 0.5 | 1.3 | 1.5 | 4.0* | 14.4* | 0.7
CC[C@@]1(C(=O)OC)N[C@H](CN(C)C(=O)Nc2ccc(OC)cc2)[C@@H]2C(=O)N(Cc3ccccc3)C(=O)[C@@H]21 | 13.8* | -0.2 | -0.3 | -1.1 | 0.1 | 0.5 | 5.7 | 0.1
CCCCN(C)C(=O)C1CCN(S(=O)(=O)c2ccc3[nH]c(=O)oc3c2)CC1 | 0.9 | 1.0 | -0.4 | -3.9 | / | -0.7 | / | /
CCC(=O)NC(=S)Nc1ccc(-c2nc3ccc(C)cc3s2)cc1 | 16.7* | 1.1 | -0.8 | 2.2 | -0.2 | 1.8 | 12.7* | 0.3
COc1ccc([C@H]2OC(=O)C[C@@H]2C(=O)N2CCN(c3ccccc3Cl)CC2)cc1OC | 3.7 | -3.7 | -1.1 | -3.1 | / | 0.0 | / | /
Cc1cccc(NC(=O)CSc2nccn2Cc2ccco2)c1 | 14.0* | 2.0 | -0.8 | 4.1 | 2.3 | 3.9* | 13.0* | 0.5
N#CCc1nc(CSc2nc3ccccc3o2)cs1 | 8.2 | -1.2 | -0.5 | 3.5 | 1.9 | 1.2 | / | /
Clc1ccccc1CO/N=C1\CCCc2nonc21 | 0.8 | -1.3 | -1.5 | 0.2 | -0.1 | 0.5 | / | /
Cc1cc(C(=O)N(C)Cc2ccc(Br)cc2)no1 | -0.2 | -0.4 | -0.5 | -9.3 | 0.5 | 0.1 | / | /
c1ccc(Cn2ccc3ccc(-c4ccc5ccn(Cc6cccc(Oc7ccccc7)c6)c5c4)cc32)cc1 | -0.3 | -0.2 | -1.2 | -3.6 | / | 0.1 | / | /
SMILES | hgDAF-12 ag | hcDAF12 agonist | ssDAF-12 act | SMARCA2 activ | DAX1 inh-1 | DAX1 inh-2 | hgDAF12 conf | LXRb DAF12 ctr
Cc1cccc(-n2ncc3c(N(C)Cc4ccccc4)ncnc32)c1 | 15.5* | 1.9 | -0.5 | 2.7 | 4.1 | 4.0* | 14.4* | 0.7
C[C@H]1[C@H](c2ccccc2)Oc2cccc(N3CCCC3)c2S(=O)(=O)N1Cc1cccc(F)c1 | 0.6 | -1.2 | -0.6 | -1.1 | / | 0.9 | / | /
CCc1nc2oc3ccccc3c(=O)c2c(=O)n1CCOC | -0.3 | 2.6 | -0.1 | 3.4 | 0.7 | 1.2 | / | /
O=C(N/N=C/c1ccc(Br)cc1)c1ccc(Br)o1 | 14.3* | 3.8 | 0.2 | 2.8 | 3.1 | 3.2 | 15.0* | 0.7
COc1cc(NC(=O)C2CCCN(S(=O)(=O)c3cccc4cccnc34)C2)cc(OC)c1 (stereo unspecified) | -4.8 | -3.9 | -1.9 | -3.5 | / | -2.1 | / | /
CCOc1ccc(-c2nnc(-c3ccccc3)o2)cc1 | 13.8* | 6.0* | 0.8 | 5.9 | 0.8 | 2.9 | 11.7* | 0.7
O=C(Nc1nc2ccccc2[nH]1)c1ccccc1F | -11.3 | -1.7 | -2.6 | -6.1 | -5.0 | -2.1 | / | /
CCCSc1nsc(NC(=O)CC)n1 | 17.4* | 3.9 | -0.5 | 4.5 | 0.7 | 3.0 | 10.9* | 0.7
Cc1nc2cc(NC(=O)Nc3cccc4ccccc34)ccc2n1C | 17.8* | 1.5 | 0.5 | 6.5 | 2.3 | 3.5 | 12.3* | 0.7
COC(=O)[C@]12C[C@H](CC(=O)N3CCN(C(=O)C4CC4)CC3)C(=O)N(Cc3cccc4ccccc34)C1=C[C@H](C(C)C)O[C@@H]2C1CC1 | 2.5 | -2.3 | -0.7 | -1.7 | / | -0.1 | / | /
CN(C)Cc1c(-c2ccc(Cl)cc2)nc2ccccn12 | 18.2* | 2.7 | -0.8 | 5.0 | 5.4* | 2.3 | 9.9 | 0.7
CC(=O)N1CCC(=NNc2nc3ccccc3[nH]2)CC1 | 15.6* | 4.2 | 0.6 | 2.0 | / | 1.1 | 6.1 | 0.1
C=CCN1C(=O)[C@@H](CC(=O)N2CCOCC2)[C@]2(C(=O)OCC)CCCCC/C=C/12 | 1.6 | -0.9 | -1.0 | 0.4 | / | 0.6 | / | /
Cc1ccc2nc(NC(=O)C3CC3C)sc2c1 (stereo unspecified) | 14.2* | 4.6 | 0.3 | 3.5 | 0.8 | 0.6 | 11.9* | 0.6
COc1ccccc1C(=O)N/C(=N/c1nc(C)cc(C)n1)Nc1ccccc1 | 13.6* | 4.9 | 0.3 | 2.4 | -0.5 | 1.0 | -1.6 | 0.0
COC(=O)[C@]12C[C@H](CC(=O)NCC34CC5CC(CC(C5)C3)C4)C(=O)N(Cc3cccc4ccccc34)C1=C[C@H](C(C)C)O[C@@H]2C1CC1 | -0.6 | 1.1 | -0.7 | -2.8 | / | -0.1 | / | /
COC(=O)C1=C(C)N(C)C(=NCc2ccc(OC)cc2)NC1c1cccc(Cl)c1 (stereo unspecified) | 0.6 | -0.1 | -0.9 | -2.0 | / | -0.1 | / | /
COc1cc(=O)oc(C=O)c1C | 2.7 | -3.0 | -0.3 | 0.6 | / | -0.3 | / | /
O=C(Nc1ccccc1)c1ccc(CSc2ncccn2)cc1 | 15.9* | 3.6 | 0.0 | 5.9 | 1.4 | 2.8 | 16.8* | 0.9
